# A number with no mark means an inactive call. Inconclusive results are not listed. Where a call stands in place of a potency, no number is given. Active and inactive are the calls of the source. The call rests on the fitted dose curve; in most records, active means well fitted curve in the direction sought with a large enough effect in the repeat runs; inconclusive means weak or mixed curves; inactive means no such curve, though single readings can be large; an effect the other way counts as inactive or inconclusive.
# Assays:
# [1] = Human pregnane X receptor (PXR) small molecule agonists, qHTS cell viability counter screen (AID 1346977); further: nearly all actives have a fitted effect of over 50% in size; further: potency means the concentration at half of the fitted maximal effect
# Method in brief: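 Tox21 qHTS format; PXR-Luc HepG2, 2,000/well, charcoal-stripped FBS 5%. Cpd exposure 24hr. Read: CellTiter-Fluor fluorescence, multiplexed with luciferase.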
# [2] = Caspase-3/7 induction in HepG2 cells by small molecules, qHTS assay (AID 1346978); further: nearly all actives have a fitted effect of over 15% in size; further: potency means the concentration at half of the fitted maximal effect
# Method in brief: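 Caspase-3/7 induction was measured by Caspase-Glo 3/7 luminescence (30 min, room temperature) after a 17 hr compound exposure of wild-type HepG2 cells seeded at 2,000 per well and pre-incubated 5 hr.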
# [3] = Caspase-3/7 induction in CHO-K1 cells by small molecules, qHTS cell viability counter screen (AID 1346979); further: nearly all actives have a fitted effect of over 35% in size; further: potency means the concentration at half of the fitted maximal effect
# Method in brief: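 CellTiter-Fluor viability check, qHTS format: wild-type CHO-K1, 16hr compound treatment, 1hr reagent incubation, fluorescence read.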
# [4] = Caspase-3/7 induction in CHO-K1 cells by small molecules, qHTS assay (AID 1346980); further: nearly all actives have a fitted effect of over 15% in size; further: potency means the concentration at half of the fitted maximal effect
# Method in brief: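 Luminescent Caspase-Glo 3/7 read (30min, room temperature) quantified apoptosis induction. Cells were wild-type CHO-K1, treated with compound for 17hr at 37 C and 5% CO2.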
# [5] = Caspase-3/7 induction in HepG2 cells by small molecules, qHTS cell viability counter screen (AID 1346981); further: nearly all actives have a fitted effect of over 30% in size; further: potency means the concentration at half of the fitted maximal effect
# Method in brief: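 Treatment of HepG2 cells with DMSO-delivered compounds ran 16 hr at 37 C following a 5-hr pre-incubation of 2,000 cells/well. CellTiter-Fluor fluorescence, read after 1 hr, served as the viability measure in a qHTS format.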
# [6] = target: Nuclear receptor subfamily 1 group I member 2 (Homo sapiens) (UniProt O75469); assay: Human pregnane X receptor (PXR) small molecule agonists, qHTS assay (AID 1346982); further: nearly all actives have a fitted effect of over 35% in size; further: potency means the concentration at half of the fitted maximal effect
# Method in brief: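 Stable HepG2 line reporting PXR-mediated CYP3A4 expression via luciferase. Treatment: 24 hr with compounds in DMSO at 37 C. Detection: ONE-Glo luminescence.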
# [7] = target: Nuclear receptor subfamily 1 group I member 2 (Rattus norvegicus) (UniProt Q9R1A7); assay: Rat pregnane X receptor (rPXR) activation by small molecules, qHTS assay (AID 1346983); details: rPXR luciferase reporter cells, One-Glo luminescence, 24 h; max activation: stronger effect = higher value; further: nearly all actives have a fitted effect of over 20% in size
# Method in brief: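 Luminescent readout (One-Glo luciferase, 30 min room temperature) followed 24 hr compound treatment at 37 C of rPXR cells plated 2,000 per well and preincubated 5hr; qHTS format with compounds delivered in DMSO.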
# [8] = target: Nuclear receptor subfamily 1 group I member 2 (Homo sapiens) (UniProt O75469); assay: CYP3A4 induction through human pregnane X receptor (PXR) by small molecules, qHTS assay (AID 1346984); further: nearly all actives have a fitted effect of over 40% in size; further: potency means the concentration at half of the fitted maximal effect
# Method in brief: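 After 24 h at 37C with compound, DPX-2 cells (HepG2, co-transfected PXR response element and CYP3A4 promoter-luciferase) got 3uM final P450-Glo Luciferin-IPA for 3 h; One-Glo luminescence followed.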
# [9] = target: Nuclear receptor subfamily 1 group I member 2 (Homo sapiens) (UniProt O75469); assay: Human pregnane X receptor (PXR) activation by small molecules, qHTS assay (AID 1346985); further: nearly all actives have a fitted effect of over 40% in size
# Method in brief: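 DPX-2 cells (HepG2 co-transfected with a PXR response element and a CYP3A4-promoter luciferase construct) were seeded at 2,000 per well, rested 5 hr at 37C, then exposed to DMSO-dissolved compounds for 24 hr. Activation was read as luciferase luminescence.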
# [10] = target: Cytochrome P450 2D6 (Homo sapiens) (UniProt P10635); assay: Cytochrome P450 Family 2 Subfamily D Member 6 (CYP2D6) small molecule antagonists: luciferase reporter qHTS assay (AID 1671196); further: nearly all actives have a fitted effect of over 50% in size; further: potency means the concentration at half of the fitted maximal effect
# Method in brief: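 Chemicals tested for interference with CYP2D6 activity; proluciferin substrate, NADPH regeneration, 1 h at room temperature, luminescent detection.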
# Sequence of Nuclear receptor subfamily 1 group I member 2 (Homo sapiens) (O75469 whole entry, looked up): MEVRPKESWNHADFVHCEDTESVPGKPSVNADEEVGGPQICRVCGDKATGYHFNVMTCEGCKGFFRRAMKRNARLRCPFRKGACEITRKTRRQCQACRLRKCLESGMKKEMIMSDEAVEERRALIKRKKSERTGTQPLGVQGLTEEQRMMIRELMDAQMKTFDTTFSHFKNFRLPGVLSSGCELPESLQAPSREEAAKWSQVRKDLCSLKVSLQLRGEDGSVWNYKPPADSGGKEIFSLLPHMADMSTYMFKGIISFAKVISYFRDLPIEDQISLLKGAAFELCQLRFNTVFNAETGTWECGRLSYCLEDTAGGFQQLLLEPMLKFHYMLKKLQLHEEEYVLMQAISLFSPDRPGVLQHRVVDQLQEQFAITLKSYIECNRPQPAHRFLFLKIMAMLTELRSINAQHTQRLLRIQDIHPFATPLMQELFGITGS
# Sequence of Cytochrome P450 2D6 (Homo sapiens) (P10635 whole entry, looked up): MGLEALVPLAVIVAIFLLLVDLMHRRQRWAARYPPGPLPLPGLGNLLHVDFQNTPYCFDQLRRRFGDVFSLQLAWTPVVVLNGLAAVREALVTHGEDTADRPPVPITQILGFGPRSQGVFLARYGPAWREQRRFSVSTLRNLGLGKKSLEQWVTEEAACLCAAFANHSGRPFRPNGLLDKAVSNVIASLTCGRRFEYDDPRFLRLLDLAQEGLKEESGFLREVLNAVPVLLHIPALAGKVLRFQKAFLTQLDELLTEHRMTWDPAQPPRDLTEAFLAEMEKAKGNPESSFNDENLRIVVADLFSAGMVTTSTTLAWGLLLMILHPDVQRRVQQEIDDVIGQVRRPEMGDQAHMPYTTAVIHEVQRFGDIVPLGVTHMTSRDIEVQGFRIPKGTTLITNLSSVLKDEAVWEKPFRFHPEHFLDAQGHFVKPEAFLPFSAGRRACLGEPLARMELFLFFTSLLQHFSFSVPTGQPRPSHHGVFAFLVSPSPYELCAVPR
# Sequence of Nuclear receptor subfamily 1 group I member 2 (Rattus norvegicus) (Q9R1A7 whole entry, looked up): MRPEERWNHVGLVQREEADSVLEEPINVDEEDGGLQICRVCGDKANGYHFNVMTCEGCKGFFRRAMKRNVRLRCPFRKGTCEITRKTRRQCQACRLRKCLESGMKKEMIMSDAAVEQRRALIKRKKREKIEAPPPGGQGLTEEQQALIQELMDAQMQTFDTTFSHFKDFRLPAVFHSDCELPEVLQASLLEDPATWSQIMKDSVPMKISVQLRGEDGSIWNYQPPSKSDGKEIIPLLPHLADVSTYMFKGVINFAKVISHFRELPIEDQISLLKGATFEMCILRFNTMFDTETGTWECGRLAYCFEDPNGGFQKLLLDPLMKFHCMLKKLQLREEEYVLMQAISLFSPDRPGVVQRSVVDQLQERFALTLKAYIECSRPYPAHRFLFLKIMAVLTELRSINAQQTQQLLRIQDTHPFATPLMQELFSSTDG
SMILES,Potency [1],Potency [2],Potency [3],Potency [4],Potency [5],Potency [6],max activation [7],Potency [8],Potency [9],Potency [10],activation [6]
Cc1cc(O)c2ccccc2c1O,16.8 µM (active),inactive,10.6 µM (active),inactive,33.5 µM (active),inactive,10%,1.58 µM (active),inactive,–,–
CSc1cnc(C)cn1,inactive,inactive,inactive,inactive,inactive,inactive,–,–,–,–,–
C=CC(=O)OCC(CO)(COCC(COC(=O)C=C)(COC(=O)C=C)COC(=O)C=C)COC(=O)C=C,3.03 µM (active),6.04 µM (active),0.76 µM (active),0.48 µM (active),3.81 µM (active),1.91 µM (active),–,–,–,15.7 µM (active),–
Cc1nc(-c2ccc3c(c2)CCN(CCC2CCC(NC(=O)/C=C/c4ccc(F)cc4)CC2)CC3)no1 (configuration not stated),inactive,inactive,6.87 µM (active),inactive,inactive,inactive,–,–,–,–,–
COc1cc(-c2ccc(N=C=O)c(OC)c2)ccc1N=C=O,inactive,inactive,inactive,inactive,inactive,inactive,–,–,–,–,–
CC(=O)S[C@@H]1CC2=CC(=O)CC[C@]2(C)[C@H]2CC[C@@]3(C)[C@@H](CC[C@@]34CCC(=O)O4)[C@H]12,inactive,inactive,–,–,–,–,–,–,–,–,–
ON=C1CCCC1,inactive,inactive,inactive,inactive,inactive,inactive,–,–,–,–,–
CNC(=O)c1ccccc1,inactive,inactive,inactive,inactive,inactive,inactive,–,–,–,–,–
Clc1ccc2nsnc2c1NC1=NCCN1,inactive,inactive,inactive,inactive,inactive,inactive,-3.32%,inactive,inactive,12.3 µM (active),–
CC(=O)SC[C@@H](Cc1ccccc1)C(=O)NCC(=O)OCc1ccccc1,inactive,inactive,inactive,inactive,inactive,inactive,-6.71%,–,inactive,1.1 µM (active),–
CC[C@H]1O[C@]2(CC[C@@H]1C)C[C@@H]1C[C@@H](C/C=C(\C)C[C@@H](C)/C=C/C=C3\CO[C@@H]4[C@H](O)C(C)=C[C@@H](C(=O)O1)[C@]34O)O2,27.1 µM (active),30.4 µM (active),17.1 µM (active),13.6 µM (active),42.9 µM (active),6.06 µM (active),–,–,–,–,–
C[n+]1cc2c3c(ccc2c2ccc4cc5c(cc4c21)OCO5)OCO3,2.91 µM (active),3.66 µM (active),1.03 µM (active),1.3 µM (active),5.17 µM (active),–,–,–,–,6.74 µM (active),-46.6% [at 19 µM]
CCCCCCCCCCCCCCCS(=O)(=O)Oc1ccccc1,inactive,inactive,inactive,inactive,inactive,inactive,–,–,–,inactive,–
CCCC(c1cc(C(C)(C)C)c(O)cc1C)c1cc(C(C)(C)C)c(O)cc1C,17.4 µM (active),24.6 µM (active),13.9 µM (active),inactive,22 µM (active),1.96 µM (active),–,–,–,–,–
O=C(O)c1cc(O)c2c(c1)C(=O)c1cccc(O)c1C2=O,25.1 µM (active),inactive,35.4 µM (active),inactive,44.6 µM (active),inactive,–,–,–,–,–
O=C(c1ccc(F)cc1)C1CCN(CCn2c(=O)[nH]c3ccccc3c2=O)CC1,inactive,inactive,inactive,inactive,inactive,inactive,–,–,–,–,–
C[C@]12CCC(=O)C=C1CC[C@@H]1[C@@H]2[C@@H](O)C[C@@]2(C)[C@H]1CC[C@]2(O)C(=O)COC(=O)CCC(=O)O,inactive,inactive,inactive,inactive,inactive,inactive,–,–,–,inactive,–
CCCN(CCC)c1c([N+](=O)[O-])cc(C(F)(F)F)c(N)c1[N+](=O)[O-],48.4 µM (active),60.9 µM (active),43.1 µM (active),54.3 µM (active),54.3 µM (active),4.84 µM (active),–,–,–,–,–
CC(C)(C)NC(=O)[C@@H]1C[C@@H]2CCCC[C@@H]2CN1C[C@@H](O)[C@H](Cc1ccccc1)NC(=O)[C@H](CC(N)=O)NC(=O)c1ccc2ccccc2n1,19.6 µM (active),69.5 µM (active),19.6 µM (active),61.9 µM (active),27.7 µM (active),24.7 µM (active),7.59%,inactive,–,–,–
N#CC1(c2ccc(F)cc2)CCC(=O)CC1,inactive,inactive,inactive,inactive,inactive,inactive,–,–,–,–,–

# Source: PubChem BioAssay (Tox21)
